# Test results reported in PubChem BioAssay (NCATS).
# Inconclusive results are not listed. Where a call stands in place of a potency, no number is given. The source made the active and inactive calls. Calls follow the shape of the dose curve; as a rule, active = well fitted inhibition curve with a large enough effect; inconclusive = small, poorly fitted or top-dose-only effect; inactive = flat fitted curve, though single readings scatter. Peptide text beside a SMILES is read from it.
# What was measured:
# Test in all cases: qHTS profiling for inhibitors of Plasmodium falciparum proliferation (AID 504749); also: nearly all actives have a fitted effect of over 60% in size
# Conditions in all cases: P. falciparum in erythrocytes, SYBR Green DNA, 72 h; series mostly up to 28.7 µM
# [1] = system: W2
# Outline: (§1)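 Parasite proliferation within erythrocytes, 72 h exposure. Endpoint: SYBR Green I fluorescence after overnight lysis at room temperature. Controls: 0.29 uM artemisinin, DMSO.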
# [2] = system: TAB113
# Outline: as §1
# [3] = system: TAB165
# Outline: as §1
# Potency is read from the fitted curve at half-maximal effect.
SMILES,Potency [1],Potency [2],Potency [3]
NC1C2CN(c3nc4c(cc3F)c(=O)c(C(=O)O)cn4-c3ccc(F)cc3F)CC12 (stereo unspecified),6.75 µM (active),,
Cc1ccccc1,inactive,inactive,inactive
CCCCCCOc1ccc(C(=N)N(CCCC)CCCC)c2ccccc12,3.38 µM (active),10 µM (active),12.6 µM (active)
O=S(=O)(O)c1ccc2c(N=Nc3ccc(S(=O)(=O)O)c4ccccc34)c(O)c(S(=O)(=O)O)cc2c1,inactive,inactive,inactive
O=C1CSC2(CCN(CCCN3c4ccccc4Sc4ccc(Cl)cc43)CC2)N1,4.78 µM (active),,
Cc1cc(C(=O)NNCc2ccccc2)no1,inactive,inactive,inactive
COC(=O)CCC(=O)CN,inactive,inactive,inactive
CCCCCCCCCCCCCCCC(=O)OCC(COC(=O)CCCCCCCCCCCCCCC)OC(=O)CCCCCCCCCCCCCCC,inactive,inactive,inactive
COc1cc(-c2ccc(-[n+]3nc(-c4ccccc4)nn3-c3ccc([N+](=O)[O-])cc3)c(OC)c2)ccc1-[n+]1nc(-c2ccccc2)nn1-c1ccc([N+](=O)[O-])cc1,12 µM (active),,
Clc1cc(Cl)c(OCC#CI)cc1Cl,10.7 µM (active),5.01 µM (active),11.2 µM (active)
CCN(CC)Cc1cc(Nc2ccnc3cc(Cl)ccc23)ccc1O,0.051 µM (active),0.0794 µM (active),0.0447 µM (active)
Nc1ncnc2c1ncn2[C@@H]1O[C@H](COP(=O)(O)OP(=O)(O)OP(=O)(O)O)[C@@H](O)[C@H]1O,inactive,inactive,inactive
CCCCCCC(O)C/C=C/CCCCCCCC(=O)O (stereo unspecified),inactive,inactive,inactive
Cc1c(C)c2c(c(C)c1O)CC[C@@](C)(CCC[C@@H](C)CCC[C@@H](C)CCCC(C)C)O2,inactive,inactive,inactive
CCOC(=O)C1=C(C)NC(C)=C(C(=O)OCC)C1c1ccccc1C=CC(=O)OC(C)(C)C,6.75 µM (active),,11.2 µM (active)
Cc1ccccc1OCC(O)CNCCOc1ccc(C(N)=O)cc1 (stereo unspecified),inactive,inactive,inactive
CCCC(=O)Nc1ncnc2c1ncn2C1OC2COP(=O)(O)OC2C1OC(=O)CCC (stereo unspecified),inactive,inactive,inactive
COC(=O)C1=C(C#N)NC(C)=C(C(=O)OC(C)C)C1c1cccc([N+](=O)[O-])c1 (stereo unspecified),,,10 µM (active)
C[C@]12O[C@H](C[C@]1(O)CO)n1c3ccccc3c3c4c(c5c6ccccc6n2c5c31)CNC4=O,0.239 µM (active),0.316 µM (active),0.251 µM (active)

SMILES,Potency [1],Potency [2],Potency [3]
CCNC(=O)[C@@H]1CCCN1C(=O)[C@H](CCCN=C(N)N)NC(=O)[C@H](CC(C)C)NC(=O)[C@@H](Cc1c[nH]c2ccccc12)NC(=O)[C@H](Cc1ccc(O)cc1)NC(=O)[C@H](CO)NC(=O)[C@H](Cc1c[nH]c2ccccc12)NC(=O)[C@H](Cc1cnc[nH]1)NC(=O)[C@@H]1CCC(=O)N1,0.849 µM (active),8.91 µM (active),3.16 µM (active)
CC(NNC(=O)c1ccccc1)c1ccccc1 (stereo unspecified),inactive,inactive,inactive
CC(Cc1ccc(O)c(O)c1)C(C)Cc1ccc(O)c(O)c1 (stereo unspecified),15.1 µM (active),inactive,
CC[C@@]1(O)C(=O)OCc2c1cc1n(c2=O)Cc2cc3c([N+](=O)[O-])cccc3nc2-1,4.78 µM (active),5.62 µM (active),3.98 µM (active)
COC(F)(F)C(Cl)Cl,inactive,inactive,inactive
NC(=O)c1ncn(C2OC(CO)C(O)C2O)n1 (stereo unspecified),inactive,inactive,inactive
Oc1cc(O)c2c(c1)OC(c1ccc(O)c(O)c1)C(O)C2 (stereo unspecified),inactive,inactive,inactive
CC1(C)S[C@@H]2[C@H](NC(=O)[C@@H](NC(=O)N3CCNC3=O)c3ccccc3)C(=O)N2[C@H]1C(=O)O,inactive,inactive,inactive
CC1=C(/C=C/C(C)=C/C=C/C(C)=C/CO)C(C)(C)CCC1,7.57 µM (active),11.2 µM (active),
CCOC(C)=O,inactive,inactive,inactive
CCOc1ccc(N=Nc2ccc(N)cc2N)cc1,inactive,,
CC1=C(/C=C/C(C)=C/C=C/C(C)=C/C=C/C=C(C)/C=C/C=C(C)/C=C/C2=C(C)C(=O)CCC2(C)C)C(C)(C)CCC1=O,inactive,inactive,inactive
C[C@@H]1CCC2[C@@H](C)[C@@H](O)O[C@@H]3O[C@@]4(C)CC[C@@H]1[C@@]23OO4 (stereo partly specified),0.0005 µM (active),0.0011 µM (active),0.0009 µM (active)
CC(=O)N[C@@H](CC(=O)O)C(=O)N[C@@H](CCC(=O)O)C(=O)O (Ac-Asp-Glu-OH),inactive,inactive,inactive
Cc1cn([C@H]2C[C@H](O)[C@@H](CO)O2)c(=O)[nH]c1=O,inactive,inactive,inactive
C[C@H]1C[C@H]2[C@@H]3CCC4=CC(=O)C=C[C@]4(C)[C@@]3(F)[C@@H](O)C[C@]2(C)[C@@]1(O)C(=O)CO,inactive,inactive,inactive
CC[N+](C)(C)Cc1ccccc1Br,inactive,inactive,inactive
C=C1C(=CC=C2CCC[C@@]3(C)[C@@H]2CC[C@H]3[C@H](C)CCCC(C)C)C[C@@H](O)C[C@@H]1O,9.53 µM (active),,
